{
  "source": "PubChem BioAssay AID492997",
  "about": "(Johns Hopkins Ion Channel Center, 2010)",
  "note": "Screen size: about 4,900 compounds; about 2,000 (41%) were called active.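 How the source made its calls: active means thallium signal drop beyond 5 SD of the untreated control mean, on both duplicate plates; inactive means the rest.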 The set was probably picked from earlier hits. These entries were drawn from the full list.",
  "data": [
    {"assay": "nonspecific activity without KCNK9 expression – cell-based, second counter screen, non-induced KCNK9-HEK293, counter-screen for KCNK9 inhibitor project, confirmation (AID 492997);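 on inhibition: plate controls were buffer only IC0 wells for no effect and SID17386958 at its maximal inhibitory level for full effect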", "conditions": "non-induced KCNK9-HEK293, FluxOR thallium flux, at 10 µM; hits give high values", "values": [
      {"molecule": "CC(C)(C)c1ccc(CN2C(=O)CN=C(c3ccccc3)c3ccccc32)cc1", "inhibition": "50% (active)"},
      {"molecule": "CCOC(=O)C1SC2(C(F)(F)C(F)F)CC1(O)c1c(c(OC)c3occc3c1OC)O2", "note": "(stereo unspecified)", "inhibition": "inactive"},
      {"molecule": "CC(C)n1c(=O)c(C=Nc2ccc(Br)cc2)c(O)n(Cc2ccco2)c1=O", "inhibition": "inactive"},
      {"molecule": "CCCCCCN=C(CC)c1c(O)n(CCCC)c(=O)[nH]c1=O", "inhibition": "32% (active)"},
      {"molecule": "CC(C)(C)c1ccc(OC(=O)N2CCCCC2)cc1", "inhibition": "inactive"},
      {"molecule": "CCCCCCCCCCCCn1ccc(=N)cc1", "inhibition": "29.5% (active)"}
    ]}
  ]
}
